From PubChem BioAssay
Inconclusive results are not listed. Calls of active or inactive are those of the source.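 Rule for the calls, unless noted: active = differentiation response of at least 50%, scaled between solvent and reference control, from cells with both markers; inactive = the rest.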

What was measured:
[1] = yeast TOR pathway RPL19A-GFP modulators, primary screen, cell-based, S. cerevisiae, multiplex flow cytometry (AID 1862; in the data active = percent of DMSO control GFP below about 86%;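 note: lower values mimic rapamycin by blocking the RPL19A rise seen in DMSO cells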); settings: S. cerevisiae RPL19A-GFP strain, flow cytometry fluorescence, 3 h; at 10 µM; stronger effect = lower value
[2] = modulators of MEP2-GFP levels in yeast, primary screen, S. cerevisiae, multiplex flow cytometry (AID 1867;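 active = GFP response, as percent of the DMSO control, above the screen-wide mean plus 3 SD, about 139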;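 note: median GFP channel fluorescence of barcode-gated MEP2-GFP cells measured by flow cytometry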); settings: S. cerevisiae MEP2-GFP strain, 3 h, at 10 µM, stronger effect = higher value, 100% means same as DMSO wells
[3] = modulators of CIT2-GFP expression in yeast, primary screen, S. cerevisiae, GFP fusion, multiplex flow cytometry (AID 1870;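 active = percent response above a set limit, the screen-wide mean plus 3 SD, cut at about 130% in these data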;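 note: barcoded CIT2-GFP strain pooled with four other GFP strains with rapamycin as positive control; median GFP fluorescence per well over plate mean of DMSO wells so 100% = DMSO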); settings: 3 h, at 10 µM, stronger effect = higher value
[4] = modulators of LAP4-GFP expression in yeast, primary screen, S. cerevisiae, multiplex flow cytometry (AID 1873;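 active = GFP signal, as percent of the solvent control, above the screen mean plus 3 SD, about 149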); settings: 3 h, at 10 µM, stronger effect = higher value
[5] = modulators of AGP1-GFP expression in yeast TOR pathway, primary screen, cell-based, multiplex flow cytometry, S. cerevisiae (AID 1887;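 active = GFP signal above the screen-wide mean plus 3 SD, that is over about 124.5% of the solvent control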;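 note: AGP1-GFP fusion strain of S. cerevisiae within a five-strain barcoded multiplex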); settings: 3 h, at 10 µM, stronger effect = higher value
[6] = inhibitors of CD8+ T cell-vesicle binding, pilot screen, LFA-1/ICAM-1 modulator project, MLPCN validation set, flow cytometry (AID 2523;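 active = response below a set limit, under 55% cells CD8-positive and vesicle-bound, and CD8 cells' 90th-percentile brightness under 279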;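 for vesicle binding response: mean PE anti-B7-1 fluorescence of CD8+ cells relative to row control; 100% = QL9-loaded vesicles with DMSO vehicle in the same plate row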); settings: 2C mouse CD8+ T cells, at 7 µM, stronger effect = lower value; double positive events: measured here: CD8+/vesicle+ event percentage
[7] = target: Integrin beta-1 (Homo sapiens) + Integrin alpha-4 (Homo sapiens) (UniProt P13612+P05556); assay: inhibition of HUTS-21 binding to VLA-4, pilot screen, VLA-4 allosteric modulator project, U937 cells, HUTS-21 mAb, flow cytometry, validation set (AID 2674;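 active = inhibition above 50%, about 3 SD of the validation set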;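 note: antibody binding induced by the VLA-4 ligand LDV present at three times its Kd; 0% = LDV ligand with antibody and no compound and 100% = antibody without LDV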); settings: HUTS-21 LIBS mAb binding, at 6.7 µM, stronger effect = higher value, binding induced by LDV ligand
[8] = superoxide lowering in aged yeast cells, pilot screen, validation compound set (AID 2706;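 active = superoxide response below 65% of plate, a cut near 3 SD across the whole screen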;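 note: yeast exposed to compound for one week at 30 degrees C before staining; 100% = mean of all compound wells on the same plate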); settings: S. cerevisiae aging, superoxide DHE fluorescence; at 10 µM; stronger effect = lower value
[9] = target: Beta-adrenergic receptor kinase 1 (Homo sapiens) (UniProt P25098); assay: GRK2 binders displacing RNA aptamer, biochemical, validation, human GRK2, bead flow cytometry (AID 488806;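 active = aptamer binding inhibition above 30%, about 3 SD of noise from non-fluorescent compounds; inactive = inhibition at or below 30%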); settings: bead-bound GRK2, FAM-aptamer displacement, at 10 µM, stronger effect = higher value
[10] = target: Beta-2 adrenergic receptor (Homo sapiens) (UniProt P07550); assay: beta2AR agonists driving receptor internalization, pilot screen, cell-based, FAP fluorogen, flow cytometry, validation set (AID 504459;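 active = percent response above 42, roughly 3 SD of non-fluorescent test compounds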;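 note: agonist-driven loss of surface beta2AR via internalization measured by FAP dye flow cytometry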); settings: Am2.2-beta2AR cells, FAP surface receptor flow cytometry; at 10 µM; stronger effect = higher value
[11] = target: AP-2 complex subunit beta (Homo sapiens) (UniProt P63010); assay: inhibitors of arrestin peptide binding to AP2, pilot screen, biochemical, validation set, GST-AP2 beads, flow cytometry (AID 504541;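 active = inhibition above 54%, about 3 SD of non-fluorescent compounds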;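 note: AP2 carries R879A mutation and is captured from E. coli lysate; bead-bound FITC arrestin peptide fluorescence measuring arrestin peptide binding to AP2; 0% = DMSO wells and 100% = excess unlabeled arrestin peptide control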); settings: FITC arrestin peptide, at 10 µM, stronger effect = higher value, AP2 beta2 appendage fragment, R879A mutant
[12] = yeast V-ATPase proton transport modulators, S. cerevisiae, pHLuorin, HTS validation (AID 504600; in the data active = response above about 15%;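 note: plate controls were DMSO for no effect and reference compound for full effect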); settings: S. cerevisiae pHLuorin cytosolic pH, at 10 µM, stronger effect = higher value
[13] = test system: anti-desmoglein-3 scFv antibody binding to human DSG3; assay: inhibitors of anti-DSG3 scFv binding to DSG3, pilot screen, biochemical, validation compound set, bead-based, flow cytometry (AID 588368;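 active = binding below the plate cutoff, the plate median minus 3 SD, with a reading above zero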;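 note: signal is the median channel fluorescence of bead-bound GFP antibody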); settings: Protein G beads, DSG3-Fc, scFv-GFP binding, at 10 µM, stronger effect = lower value
[14] = inhibitors of fungal efflux pumps CDR1, CDR2, MDR1, pilot screen, validation compound set, multiplex, phenotypic (AID 588506;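 active = efflux inhibition above 0.42, the validation set average plus 4 SD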;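 note: Nile Red retained in cells so higher fluorescence means more efflux inhibition; 0 = negative control wells and 1 = enniatin B 25 µM full block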); settings: S. cerevisiae pump-expressing triplex, Nile Red efflux flow cytometry; at 10 µM; stronger effect = higher value; the pumps come from Candida albicans
[15] = target: ATP-binding cassette sub-family B member 6 (Homo sapiens) (UniProt Q9NP58); assay: ABCB6 transporter inhibitors, pilot screen, K562-ABCB6 cells, flow cytometry, validation set (AID 588550;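 active = inhibition above the screen-wide mean plus 3 SD, about 51%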;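 note: 0% = DMSO wells and 100% = benzethonium chloride 70 µM positive control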); settings: K562-ABCB6 porphyrin accumulation, 1 h, at 10 µM, stronger effect = higher value
[16] = promoters of myeloid differentiation in arrested cells, primary screen, cell-based, GFP/MAC1 double positive, flow cytometry, validation set (AID 588685); settings: ER-HoxA9 marrow cells, stronger effect = higher value, normalized: vehicle 0, fulvestrant 100;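 note: compound exposure lasts four days before antibody staining and flow analysis; 0% = DMSO wells and 100% = 5 µM fulvestrant positive control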

Chain of Integrin beta-1 (Homo sapiens) + Integrin alpha-4 (Homo sapiens) (P05556 whole entry, looked up): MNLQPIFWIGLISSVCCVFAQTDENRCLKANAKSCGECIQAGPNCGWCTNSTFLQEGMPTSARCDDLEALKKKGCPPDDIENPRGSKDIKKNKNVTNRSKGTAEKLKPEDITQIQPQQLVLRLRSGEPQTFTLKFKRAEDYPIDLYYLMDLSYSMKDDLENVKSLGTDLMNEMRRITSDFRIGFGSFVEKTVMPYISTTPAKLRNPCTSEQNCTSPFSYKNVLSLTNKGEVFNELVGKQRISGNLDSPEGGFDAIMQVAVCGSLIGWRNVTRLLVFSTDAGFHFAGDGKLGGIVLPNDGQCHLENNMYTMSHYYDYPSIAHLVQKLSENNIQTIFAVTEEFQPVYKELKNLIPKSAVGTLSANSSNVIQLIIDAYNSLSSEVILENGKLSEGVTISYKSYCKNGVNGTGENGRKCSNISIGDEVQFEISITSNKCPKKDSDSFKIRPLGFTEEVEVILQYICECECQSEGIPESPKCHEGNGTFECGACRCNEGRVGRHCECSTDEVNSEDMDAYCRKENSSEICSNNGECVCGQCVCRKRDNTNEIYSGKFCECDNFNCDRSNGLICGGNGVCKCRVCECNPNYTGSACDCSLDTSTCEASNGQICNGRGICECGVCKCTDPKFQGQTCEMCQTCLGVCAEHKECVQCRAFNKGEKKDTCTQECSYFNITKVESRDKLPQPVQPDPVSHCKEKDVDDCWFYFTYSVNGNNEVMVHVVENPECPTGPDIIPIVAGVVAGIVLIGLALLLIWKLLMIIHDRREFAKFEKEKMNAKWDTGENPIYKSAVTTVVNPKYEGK
Chain of Integrin beta-1 (Homo sapiens) + Integrin alpha-4 (Homo sapiens) (P13612 whole entry, looked up): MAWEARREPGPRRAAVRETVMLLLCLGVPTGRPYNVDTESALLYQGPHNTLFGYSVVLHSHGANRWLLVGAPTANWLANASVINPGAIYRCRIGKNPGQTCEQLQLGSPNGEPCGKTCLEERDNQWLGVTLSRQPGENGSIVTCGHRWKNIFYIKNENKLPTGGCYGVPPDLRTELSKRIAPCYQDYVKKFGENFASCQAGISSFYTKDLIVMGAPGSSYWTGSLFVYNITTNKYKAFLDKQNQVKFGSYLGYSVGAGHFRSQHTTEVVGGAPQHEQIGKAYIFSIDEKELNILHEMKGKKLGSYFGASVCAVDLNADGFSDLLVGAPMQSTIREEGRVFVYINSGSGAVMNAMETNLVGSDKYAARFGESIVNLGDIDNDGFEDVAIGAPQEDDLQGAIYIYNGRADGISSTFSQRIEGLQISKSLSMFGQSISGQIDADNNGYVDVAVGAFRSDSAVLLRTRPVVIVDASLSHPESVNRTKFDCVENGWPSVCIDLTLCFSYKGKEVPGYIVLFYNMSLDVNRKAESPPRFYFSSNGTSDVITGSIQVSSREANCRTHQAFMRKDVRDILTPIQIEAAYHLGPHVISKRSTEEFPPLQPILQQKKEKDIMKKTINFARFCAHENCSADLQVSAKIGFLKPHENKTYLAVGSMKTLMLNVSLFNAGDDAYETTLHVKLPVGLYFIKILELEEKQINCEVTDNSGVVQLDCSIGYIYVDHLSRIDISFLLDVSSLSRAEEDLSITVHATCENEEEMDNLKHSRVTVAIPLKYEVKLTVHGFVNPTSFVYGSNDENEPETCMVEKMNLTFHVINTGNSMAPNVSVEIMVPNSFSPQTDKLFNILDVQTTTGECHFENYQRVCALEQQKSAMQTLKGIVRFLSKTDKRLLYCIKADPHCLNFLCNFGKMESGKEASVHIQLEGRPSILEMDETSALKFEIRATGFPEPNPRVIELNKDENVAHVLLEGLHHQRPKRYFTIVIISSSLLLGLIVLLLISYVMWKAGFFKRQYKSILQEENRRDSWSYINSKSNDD
Chain of ATP-binding cassette sub-family B member 6 (Homo sapiens) (Q9NP58 whole entry, looked up): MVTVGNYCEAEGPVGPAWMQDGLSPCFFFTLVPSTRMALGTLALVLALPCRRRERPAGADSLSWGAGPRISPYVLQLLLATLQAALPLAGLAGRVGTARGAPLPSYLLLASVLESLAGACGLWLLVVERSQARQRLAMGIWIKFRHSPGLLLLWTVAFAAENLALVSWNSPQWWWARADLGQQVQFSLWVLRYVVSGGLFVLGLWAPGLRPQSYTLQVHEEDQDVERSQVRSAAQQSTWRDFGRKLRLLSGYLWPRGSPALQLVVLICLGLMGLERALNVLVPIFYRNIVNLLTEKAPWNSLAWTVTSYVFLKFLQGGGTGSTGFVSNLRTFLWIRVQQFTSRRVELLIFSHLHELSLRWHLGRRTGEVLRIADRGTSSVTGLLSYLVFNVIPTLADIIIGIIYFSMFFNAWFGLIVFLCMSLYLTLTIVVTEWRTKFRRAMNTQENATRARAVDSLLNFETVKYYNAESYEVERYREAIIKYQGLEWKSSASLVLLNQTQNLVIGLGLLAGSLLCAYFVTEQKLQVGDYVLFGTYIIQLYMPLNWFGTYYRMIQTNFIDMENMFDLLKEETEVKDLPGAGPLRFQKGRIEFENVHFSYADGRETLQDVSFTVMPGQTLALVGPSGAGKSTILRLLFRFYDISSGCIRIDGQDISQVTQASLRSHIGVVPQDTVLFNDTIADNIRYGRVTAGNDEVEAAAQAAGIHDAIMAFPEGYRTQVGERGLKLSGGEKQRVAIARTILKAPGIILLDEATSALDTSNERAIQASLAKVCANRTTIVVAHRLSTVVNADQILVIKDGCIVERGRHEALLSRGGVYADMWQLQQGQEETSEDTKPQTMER
Chain of Beta-2 adrenergic receptor (Homo sapiens) (P07550 whole entry, looked up): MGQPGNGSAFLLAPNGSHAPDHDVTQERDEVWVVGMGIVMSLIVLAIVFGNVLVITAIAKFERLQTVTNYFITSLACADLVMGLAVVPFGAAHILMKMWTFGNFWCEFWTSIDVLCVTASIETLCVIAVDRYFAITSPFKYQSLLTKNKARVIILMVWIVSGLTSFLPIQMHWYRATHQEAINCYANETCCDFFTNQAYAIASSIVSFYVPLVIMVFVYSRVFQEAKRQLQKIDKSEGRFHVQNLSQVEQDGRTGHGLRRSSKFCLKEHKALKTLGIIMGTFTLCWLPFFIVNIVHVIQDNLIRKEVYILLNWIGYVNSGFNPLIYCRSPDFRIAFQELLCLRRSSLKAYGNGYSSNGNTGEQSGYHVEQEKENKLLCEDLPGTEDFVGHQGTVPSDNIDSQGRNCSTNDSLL
Chain of AP-2 complex subunit beta (Homo sapiens) (P63010 whole entry, looked up, the tested form may be a part, one chain of several): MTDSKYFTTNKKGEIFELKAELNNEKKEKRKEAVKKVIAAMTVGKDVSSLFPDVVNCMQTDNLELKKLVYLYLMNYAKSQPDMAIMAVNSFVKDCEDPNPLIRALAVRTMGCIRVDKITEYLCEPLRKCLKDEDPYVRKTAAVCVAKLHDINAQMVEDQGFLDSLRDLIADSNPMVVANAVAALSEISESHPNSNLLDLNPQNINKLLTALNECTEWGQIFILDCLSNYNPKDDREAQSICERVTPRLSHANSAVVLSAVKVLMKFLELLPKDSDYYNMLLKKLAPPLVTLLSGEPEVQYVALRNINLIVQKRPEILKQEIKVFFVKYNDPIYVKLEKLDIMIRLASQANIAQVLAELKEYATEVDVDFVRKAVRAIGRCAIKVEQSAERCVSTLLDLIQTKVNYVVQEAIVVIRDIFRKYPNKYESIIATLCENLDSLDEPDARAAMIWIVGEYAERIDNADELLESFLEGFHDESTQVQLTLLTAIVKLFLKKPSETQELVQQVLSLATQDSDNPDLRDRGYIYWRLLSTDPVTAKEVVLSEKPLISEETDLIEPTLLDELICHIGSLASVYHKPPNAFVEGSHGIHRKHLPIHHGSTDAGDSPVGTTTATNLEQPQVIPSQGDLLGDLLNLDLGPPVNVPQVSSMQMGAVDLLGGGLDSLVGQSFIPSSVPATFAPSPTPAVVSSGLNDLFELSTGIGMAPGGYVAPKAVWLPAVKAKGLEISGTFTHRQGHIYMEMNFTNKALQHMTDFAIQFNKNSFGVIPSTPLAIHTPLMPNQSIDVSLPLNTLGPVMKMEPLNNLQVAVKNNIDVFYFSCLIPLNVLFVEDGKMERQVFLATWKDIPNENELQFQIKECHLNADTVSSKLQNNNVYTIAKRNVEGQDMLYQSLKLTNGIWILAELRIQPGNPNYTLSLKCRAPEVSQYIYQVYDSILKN
Chain of Beta-adrenergic receptor kinase 1 (Homo sapiens) (P25098 whole entry, looked up): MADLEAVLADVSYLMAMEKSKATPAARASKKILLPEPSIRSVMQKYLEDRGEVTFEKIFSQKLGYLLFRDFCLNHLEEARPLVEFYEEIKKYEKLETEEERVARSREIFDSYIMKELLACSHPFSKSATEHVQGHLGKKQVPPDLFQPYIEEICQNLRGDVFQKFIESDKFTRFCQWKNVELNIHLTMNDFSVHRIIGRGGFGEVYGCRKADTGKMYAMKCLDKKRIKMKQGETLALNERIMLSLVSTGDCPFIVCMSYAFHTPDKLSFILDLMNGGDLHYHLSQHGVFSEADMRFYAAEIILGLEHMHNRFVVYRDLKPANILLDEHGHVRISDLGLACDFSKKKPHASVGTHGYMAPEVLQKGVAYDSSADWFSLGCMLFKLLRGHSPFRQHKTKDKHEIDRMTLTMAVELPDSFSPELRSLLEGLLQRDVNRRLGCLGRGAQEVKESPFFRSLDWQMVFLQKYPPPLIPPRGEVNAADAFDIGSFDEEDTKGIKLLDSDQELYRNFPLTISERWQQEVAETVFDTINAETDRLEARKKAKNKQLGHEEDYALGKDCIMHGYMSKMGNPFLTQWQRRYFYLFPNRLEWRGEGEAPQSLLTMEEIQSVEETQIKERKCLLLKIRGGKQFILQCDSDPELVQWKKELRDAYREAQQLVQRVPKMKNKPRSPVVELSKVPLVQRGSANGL

O=C(Nc1ccc(N2CCOCC2)cc1)c1ccc(-c2ccccc2[N+](=O)[O-])o1
inactive: percent of DMSO control GFP [1] 102% | GFP response vs DMSO [2] 102% | percent response of DMSO control [3] 106% | GFP response vs DMSO [4] 96.5% | GFP response, % of DMSO [5] 98.8% | vesicle binding response [6] 132% | inhibition [7] 3.98% | superoxide response (% of plate) [8] 99.9% | aptamer binding inhibition [9] 5% | response [10] 8.71% | inhibition [11] -4.06% | response [12] 1.65% | binding (% of control) [13] 97.9% | efflux inhibition (fraction of control) [14] 0.07 | inhibition [15] 6% | differentiation response [16] -1.88%
68.5%: double positive events [6]

COc1cc2nc(-c3ccccc3)nc(N3CCCC3)c2cc1OC
68.2%: double positive events [6]
inactive: percent of DMSO control GFP [1] 104% | GFP response vs DMSO [2] 98.3% | percent response of DMSO control [3] 107% | GFP response vs DMSO [4] 82.2% | GFP response, % of DMSO [5] 104% | vesicle binding response [6] 459% | inhibition [7] -36.8% | superoxide response (% of plate) [8] 85.3% | aptamer binding inhibition [9] 6% | response [10] -10% | inhibition [11] -3.58% | response [12] 2.32% | binding (% of control) [13] 98.2% | efflux inhibition (fraction of control) [14] -0.07 | inhibition [15] 11% | differentiation response [16] -1.71%

CC(N=C(NC#N)Nc1ccncc1)C(C)(C)C (stereo not given)
inactive: percent of DMSO control GFP [1] 102% | GFP response vs DMSO [2] 103% | percent response of DMSO control [3] 103% | GFP response vs DMSO [4] 99.1% | GFP response, % of DMSO [5] 100% | vesicle binding response [6] 97.4% | inhibition [7] 5.61% | superoxide response (% of plate) [8] 104% | aptamer binding inhibition [9] 3% | response [10] -2.47% | inhibition [11] 0.53% | response [12] -9.1% | binding (% of control) [13] 101% | efflux inhibition (fraction of control) [14] 0.09 | inhibition [15] -10% | differentiation response [16] -1.65%
59.1%: double positive events [6]

O=C(O)C1CSC(c2ccc3c(c2)OCO3)N1 (stereo not given)
inactive: percent of DMSO control GFP [1] 93.9% | GFP response vs DMSO [2] 121% | percent response of DMSO control [3] 101% | GFP response vs DMSO [4] 78.7% | GFP response, % of DMSO [5] 90.3% | vesicle binding response [6] 197% | inhibition [7] -7.12% | superoxide response (% of plate) [8] 86.1% | aptamer binding inhibition [9] 3% | response [10] -4.07% | inhibition [11] -4.96% | response [12] 0.02% | binding (% of control) [13] 105% | efflux inhibition (fraction of control) [14] -0.2 | inhibition [15] 9% | differentiation response [16] -4.91%
61.8%: double positive events [6]

COCC1CCCN(Cc2cn[nH]c2-c2cc3ccccc3o2)C1 (stereo not given)
inactive: percent of DMSO control GFP [1] 95.9% | GFP response vs DMSO [2] 109% | percent response of DMSO control [3] 83.4% | GFP response vs DMSO [4] 115% | GFP response, % of DMSO [5] 102% | vesicle binding response [6] 181% | inhibition [7] -14.1% | superoxide response (% of plate) [8] 98.3% | aptamer binding inhibition [9] 2% | response [10] -14.2% | inhibition [11] 0.03% | response [12] 1.33% | binding (% of control) [13] 99.9% | efflux inhibition (fraction of control) [14] 0.05 | inhibition [15] 7% | differentiation response [16] 5.6%
63.3%: double positive events [6]

Cc1ccc2c(CC(=O)O)coc2c1
61.6%: double positive events [6]
inactive: percent of DMSO control GFP [1] 104% | GFP response vs DMSO [2] 94.1% | percent response of DMSO control [3] 109% | GFP response vs DMSO [4] 73% | GFP response, % of DMSO [5] 95.4% | vesicle binding response [6] 132% | inhibition [7] -0.45% | superoxide response (% of plate) [8] 107% | aptamer binding inhibition [9] 13% | response [10] -1.64% | inhibition [11] 0.71% | response [12] -0.96% | binding (% of control) [13] 95.5% | efflux inhibition (fraction of control) [14] 0.02 | inhibition [15] 13% | differentiation response [16] 0.24%

CN(C)CCCN1c2ccccc2Sc2ccc(C(F)(F)F)cc21
inactive: percent of DMSO control GFP [1] 99% | GFP response vs DMSO [2] 106% | percent response of DMSO control [3] 99% | GFP response vs DMSO [4] 115% | GFP response, % of DMSO [5] 113% | vesicle binding response [6] 196% | superoxide response (% of plate) [8] 88.6% | aptamer binding inhibition [9] -7% | response [10] 26.6% | inhibition [11] 29.2% | response [12] -0.19% | binding (% of control) [13] 101% | efflux inhibition (fraction of control) [14] 0.25 | inhibition [15] 6% | differentiation response [16] -18.8%
60.5%: double positive events [6]
active: inhibition [7] 53.4%

O=C1CCCC(=O)C1=Cc1c[nH]c2ccccc12
inactive: percent of DMSO control GFP [1] 97.9% | GFP response vs DMSO [2] 102% | percent response of DMSO control [3] 95.1% | GFP response vs DMSO [4] 112% | GFP response, % of DMSO [5] 106% | vesicle binding response [6] 226% | inhibition [7] 9.95% | superoxide response (% of plate) [8] 108% | aptamer binding inhibition [9] 3% | response [10] 28.4% | inhibition [11] 7.17% | response [12] 5.91% | binding (% of control) [13] 98.5% | efflux inhibition (fraction of control) [14] 0 | inhibition [15] -6% | differentiation response [16] 5.85%
62%: double positive events [6]

O=C(CCC(=O)c1cccs1)c1cccs1
60.5%: double positive events [6]
inactive: percent of DMSO control GFP [1] 99.5% | GFP response vs DMSO [2] 96.3% | percent response of DMSO control [3] 107% | GFP response vs DMSO [4] 72.6% | GFP response, % of DMSO [5] 86.5% | vesicle binding response [6] 125% | inhibition [7] -4.52% | superoxide response (% of plate) [8] 108% | aptamer binding inhibition [9] 3% | response [10] -4.9% | inhibition [11] -11.3% | response [12] 1.04% | binding (% of control) [13] 91.5% | efflux inhibition (fraction of control) [14] -0.1 | inhibition [15] 6% | differentiation response [16] -20%

COc1ccc2[nH]c(=O)c3c(c2c1)OC(C)(C)C=C3
59.1%: double positive events [6]
inactive: percent of DMSO control GFP [1] 93.7% | GFP response vs DMSO [2] 105% | percent response of DMSO control [3] 89.1% | GFP response vs DMSO [4] 119% | GFP response, % of DMSO [5] 95.1% | vesicle binding response [6] 88% | inhibition [7] -3.16% | superoxide response (% of plate) [8] 99.1% | aptamer binding inhibition [9] 4% | response [10] 5.61% | inhibition [11] -1.86% | response [12] 2.4% | binding (% of control) [13] 101% | efflux inhibition (fraction of control) [14] 0.08 | inhibition [15] 6% | differentiation response [16] 8.8%
